# Compound activity as filed in PubChem.
# In the library only some 4.6% were active in any assay of this set; here they are far more common.
# TRHR ag = activates the human TRH receptor; P34981; TRHR cells, calcium flux fluo-8, FDSS agonist mode; activation, % at 2 µM; 360,000 compounds, 0.18% hits; AID 493084; further: 0% is about no effect
# Target sequence (P34981 whole entry, looked up): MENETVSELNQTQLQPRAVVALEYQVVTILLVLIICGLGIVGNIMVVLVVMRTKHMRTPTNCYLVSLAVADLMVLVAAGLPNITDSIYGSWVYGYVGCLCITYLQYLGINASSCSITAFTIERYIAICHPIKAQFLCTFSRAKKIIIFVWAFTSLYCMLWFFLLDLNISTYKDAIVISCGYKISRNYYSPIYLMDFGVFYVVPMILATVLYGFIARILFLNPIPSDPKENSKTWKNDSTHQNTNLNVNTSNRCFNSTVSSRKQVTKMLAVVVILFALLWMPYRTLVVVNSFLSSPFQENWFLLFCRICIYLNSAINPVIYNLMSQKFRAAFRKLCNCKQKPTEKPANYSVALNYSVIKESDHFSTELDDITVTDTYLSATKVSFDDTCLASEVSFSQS
#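 Steps: seed TRHR cells overnight; add fluo-8 no-wash Ca dye, RT 30 min–1.5 h; record 10 s baseline; pin-transfer compounds; monitor fluorescence 1 cycle/s for the agonist window. Calcium increases flag candidate agonists.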
# TRHR PAM = allosterically enhances the human TRH receptor. 360,000 compounds, 0.66% hits. AID 493056. P34981. enhancement, % at 2 µM. TRHR cells, fluo-8 calcium fluorescence, EC20 TRH enhancement; in the data active means enhancement above about 30%; further: 0% is about no effect
#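 Enhancer read-out: after compound pinning and an initial kinetic agonist-mode read, an EC20 of TRH (10 nM final) was injected and fluo-8 calcium signal (Ex 480/Em 530) followed at 1 s/cycle for 100 cycles in TRHR-expressing cells.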
# D1 agonist = agonists of human D1 dopamine receptor | activation, % at 2 µM | P21728 | HEK293 T-REx D1 cells, calcium flux, agonist mode | 360,000 compounds, 1% hits | AID 504660; further: 0% is about no effect
#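 Inducible HEK293 T-REx D1 cells, force-coupled to calcium signalling, were plated at 4000 cells/well with tetracycline and held overnight at 30 C. After no-wash calcium dye loading, compound-evoked calcium rise over 180 s flagged agonists.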
# D1 antagonist = antagonists of human D1 dopamine receptor; AID 504652; activity change, negative = inhibition, % at 10 µM; HEK293 TREx D1 cells, calcium flux, dopamine EC80; stronger effect = lower value; 360,000 compounds, 3.2% hits; P21728; in the data active means activity change below about -30%; further: on the % scale 0 is the no-effect control and ±100 the full control effect
#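 After overnight tetracycline induction at 30 C, force-coupled D1 HEK293 cells took up a no-wash calcium dye at room temperature. Compounds were added and monitored 180 s, and the response to EC80 dopamine was then recorded.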
# D1 potentiator = human D1 dopamine receptor positive modulation | HEK293 TREx D1 cells, calcium flux, dopamine EC20 potentiation | P21728 | AID 504651 | potentiation, % at 10 µM | 360,000 compounds, 0.036% hits; in the data active means potentiation above about 30%; further: 0% is about no effect
# * marks the source's active call; other numbers are inactive results; . = no result shown; ! = not active in a repeat. Unless noted, no stated cut-off is given here; in the data, active means activation above about 30%; inactive means the rest.
SMILES,TRHR ag,TRHR PAM,D1 agonist,D1 antagonist,D1 potentiator
Cc1ccc(C(=O)C[n+]2cc(Br)cc(Br)c2)cc1[N+](=O)[O-],0.4,0.7,-0.6,11.8,-12.3
CCSc1nnc(NC(=O)c2cc(=O)c3cc(C)ccc3o2)s1,0.4,1.5,1.2,-1.8,-0.2
CCC(=O)N1CCc2cc(S(=O)(=O)N(C)c3cccc(C)c3)ccc21,-0.5,-9.8,14.6,-2.8,0.1
COc1ccccc1Nc1nn2c(=O)c3ccc(C(=O)N4CCCCC4)cc3nc2s1,-0.7,-5.9,1.1,-43.2*!,-4.5
CCOc1ccc(-c2csc(NC(=O)C3CCCO3)n2)cc1 (configuration not stated),-0.1,-4.8,2.3,-54.5*,-1.7
O=C(c1cc([N+](=O)[O-])ccc1Cl)N1c2ccccc2Sc2ccccc21,-0.5,0.7,2.9,-36.6*,-7.0
O=[N+]([O-])c1ccc(-c2nc(Nc3cccc(O)c3)c3ccccc3n2)cc1,1.0,-3.6,5.3,-32.7*,-9.2
CC(C)/C=N/Nc1nc(-c2ccc(Br)cc2)cs1,0.2,2.1,0.2,-45.6*,-2.1
CC(=O)c1cccc(NC(=O)Nc2cc3c(cc2N2CCCC2)n(C)c(=O)n3C)c1,1.5,-3.9,1.8,1.9,-2.5
CC(=O)c1ccc(OCCCC(=O)NC2CCCc3ccccc32)cc1 (configuration not stated),-0.7,-3.3,-0.2,-31.8*,-0.7
CC(SCc1cc(=O)n2c([nH]c3ccccc32)c1C#N)C(=O)O (configuration not stated),1.7,1.6,3.3,-32.0*,-3.9
CCOc1ccc(-n2ccnc2SCC(=O)Nc2ccc(OC)cc2OC)cc1,-0.6,-3.0,-0.2,-16.8,0.3
Cn1nc(C(F)(F)F)c(CN2CC(C)(C)C2=O)c1N1CCOCC1,0.0,-5.0,0.2,-30.7*,-5.2
COc1ccccc1C(=O)Nc1ccc(C(=O)N2CCCCC2)cc1,0.0,-3.3,4.9,-20.5,-1.4
COCc1cc(C)nc(SCC(=O)N2CCC(C)CC2)c1C#N,0.0,4.0,5.8,-56.8*,-0.3
CCCC(=O)N(c1ccc2oc(C)c(C(C)=O)c2c1)S(=O)(=O)c1ccc(C(=O)O)cc1,0.7,-25.1,0.7,-42.4*,-8.4
O=S(=O)(c1ccc2c(c1)OCCO2)N1CCN(S(=O)(=O)c2cccc[n+]2[O-])CC1,-0.7,-3.5,0.2,-28.5,1.6
O=C(NCc1ccc(F)cc1)c1ccc2c(c1)nnn2C1CCCC1,-0.8,-1.7,11.5,-19.0,-1.9
CC(=O)N1CCCc2cc(S(=O)(=O)N3CCCC(C(=O)Nc4ccc(F)cc4F)C3)ccc21 (configuration not stated),0.0,3.1,2.0,-8.3,-3.1
CCCn1nnnc1SCC(=O)NC1CCCC1,0.4,0.9,2.4,4.3,2.9
Cc1cc2nn(-c3ccc(F)cc3)nc2cc1NC(=O)c1cccc([N+](=O)[O-])c1C,1.6,11.4,0.0,1.7,-3.1
O=C(CSc1cc(Cl)ccc1Cl)NCCCn1ccnc1,-0.3,-4.8,4.4,-0.5,.
Cc1nc2ccc(S(=O)(=O)N(C)CC(=O)Nc3ccc(Br)c(C)c3)cc2s1,-1.4,3.1,8.7,-40.3*,1.1
Oc1ccccc1OCc1nc2ccccc2s1,-0.7,-8.2,-0.7,-31.1*,-6.0
Cc1ccc2occ(CC(=O)N(Cc3ccc(N(C)C)cc3)C3CCS(=O)(=O)C3)c2c1 (configuration not stated),-0.7,1.7,1.1,-42.7*,1.9
SMILES,TRHR ag,TRHR PAM,D1 agonist,D1 antagonist,D1 potentiator
CCN(C(=O)CN1CC(C)OC(C)C1)c1c(N)n(Cc2ccccc2)c(=O)[nH]c1=O (configuration not stated),0.8,0.8,0.5,-12.8,-5.5
CCS(=O)(=O)/N=C(\N)c1ccccc1,-0.4,1.8,1.4,26.9,-4.0
C=CCNC(=O)c1onc(CSc2ccncc2)c1C(=O)NCC=C,0.0,-1.3,0.4,-3.1,10.0
Cc1c(C(=O)N2CCc3ccccc3C2)sc2nc(-c3ccccc3)cn12,1.6,-1.0,10.7,5.2,-6.2
C/C(=N\N=C(N)N)c1cc(Cl)ccc1Cl,0.2,3.7,11.3,-44.6*,-12.8
COCCN(Cc1nc2ccccc2c(=O)[nH]1)C(=O)COc1c(C)cc(Cl)cc1C,-0.2,2.9,1.8,10.2,1.5
CSc1ccccc1-n1nnnc1SCc1ccccc1,-0.9,10.5,45.9*,-6.0,-1.0
COc1ccc(C(=O)N2CCN(c3ccccn3)CC2)cc1,0.6,-6.5,0.7,2.9,-3.1
